40 compounds from PubChem BioAssay (Tox21) can be followed below.

Molecules are shown by their SMILES. Inconclusive results are not listed. Where a call stands in place of a potency, no number is given. Active and inactive are the calls of the source. Calls follow the shape of the dose curve; as a rule, active = well fitted cell-killing curve with a large enough effect in the repeat runs; inconclusive = weak or mixed curves, or effect the other way; inactive = flat fitted curve, though single readings scatter.

This test in a line: qHTS RealTime-Glo MT Cell Viability Assay in HepG2 cells - 0 hour (AID 1224889). Also: nearly all actives have a fitted effect of over 50% in size. Conditions: RealTime-Glo luminescence; series mostly up to 76.8 µM. The text has this: U.S. Tox21 Program National Center for Advancing Translational Sciences [NCATS] NIH Chemical Genomics Center [NCGC] U.S. Environmental Protection Agency [EPA] National Institutes of Environmental Health Sciences [NIEHS] National Toxicology Program [NTP] U.S. Food and Drug Administration [FDA] Tox21 Assay Overview: Measure of cell viability is critical in the cell-base assay. Analysis of cell viability is necessary for the characterization of cell responses to cytotoxic drugs and environmental stress. A RealTime-Glo MT Cell Viability Assay to monitor cell viability in real time of continues cell culture during 40 hours of compound treatment was used to screen Tox21 10K library compounds in HepG2 cells. The RealTime-Glo MT Cell Viability Assay is a nonlytic, homogeneous, bioluminescent method to measure cell viability in real time using a simple, plate-based method. The assay involves adding NanoLuc luciferase and a cell-permeant prosubstrate to cells in culture. Viable cells reduce the proprietary prosubstrate to generate a substrate for NanoLuc luciferase. This substrate diffuses from cells into the surrounding culture medium, where it is rapidly used by the NanoLuc Enzyme to produce a luminescent signal. The signal correlates with the number of viable cells, making the assay well suited for cytotoxicity studies.
Tox21 Assay Protocol Summary: The mixture of HepG2 cell suspension and reagents were dispensed at 600cells/6 ul/well in 1536-well tissue culture treated black solid bottom plates using a Multidrop dispenser. After the assay plates were incubated at a 37 C/5% CO2 incubator for 5 hours, 23 nL of compounds dissolved in DMSO, positive and negative controls was transferred to the assay plate by a pintool work station. The plates were incubated at 37 C for 40 hours. The luminescence intensity were measured at 0h, 8h, 16h, 24h, 32h and 40h time points using ViewLux plate reader during compound treatment.
Background: qHTS replaces the single test concentration by a dilution series.
Consider `c1ccc2c(c1)CCc1ccccc1N2`, for which the Potency result was “inactive”.

On to `C=CC(C)(CCC=C(C)C)OC(=O)CC(C)C` (stereo not given), for which the Potency entry was “inactive”. On to `NNC(=O)CP(=O)(c1ccccc1)c1ccccc1`, for which the Potency entry is “inactive”. `C[C@H]1c2cccc(O)c2C(O)=C2C(=O)[C@]3(O)C(O)=C(C(N)=O)C(=O)[C@@H](N(C)C)[C@@H]3[C@@H](O)[C@@H]21`: the Potency result is “inactive”. On to `Cc1c(C)c2c(c(C)c1OC(=O)CCC(=O)OCCO)CC[C@@](C)(CCC[C@H](C)CCC[C@H](C)CCCC(C)C)O2`, for which the Potency result is “inactive”. For `CC1(C)[C@@H](OC(=O)CCC(=O)O)CC[C@]2(C)[C@H]3C(=O)C=C4[C@@H]5C[C@@](C)(C(=O)O)CC[C@]5(C)CC[C@@]4(C)[C@]3(C)CC[C@@H]12` the value was “inactive”. As to `OCCOCC#CCOCCO`, the Potency entry is “inactive”. Turning to `COC(=O)CS`, the Potency entry is “inactive”. Regarding `COC(=O)[C@H]1[C@H]2C[C@@H]3c4[nH]c5cc(OC)ccc5c4CCN3C[C@H]2C[C@@H](OC(=O)/C=C/c2ccc(O)c(OC)c2)[C@@H]1OC`, the Potency result is “inactive”. For `CCCCN1CCCC1C(=O)Nc1c(C)cc(C)cc1C` (stereo not given), the Potency entry is “inactive”. For `CC(O)c1ccccc1` (stereo not given), the Potency result is “inactive”.

Turning to `OC[C@H]1O[C@@H](n2cnc3c(=S)nc[nH]c32)[C@H](O)[C@@H]1O`, the Potency entry is “inactive”. With `O=C=Nc1ccc(Cl)c(Cl)c1`, the Potency result is “inactive”.

Turning to `CC(=O)c1ccc([N+](=O)[O-])cc1`, the Potency result is “inactive”.

For the compound `CC(C)C=O`, the Potency result was “inactive”. Take `C[C@H]1C[C@H](O)c2ccsc2S1(=O)=O`: the Potency entry was “inactive”. The same measure for `CC1=C(CC=O)C(C)(C)CCC1`: “inactive”; for `CCOC(=O)c1ccc(C#Cc2ccc3c(c2)C(C)(C)CCS3)nc1`: “inactive”.

Turning to `FC(F)(F)c1ccccc1Cl`, the Potency result was “inactive”. With `O=C1Cc2cc(Cl)ccc2N1`, the Potency result was “inactive”. For the compound `CCCCCCNC(=O)n1cc(F)c(=O)[nH]c1=O`, the Potency result was “inactive”. On to `Clc1cc(Cl)nc(Cl)n1`, for which the Potency result was “inactive”. Take `CC(C)=CCC1C(=O)N(c2ccccc2)N(c2ccccc2)C1=O`: the Potency result was “inactive”. Regarding `CCCCCCCCCI`, the Potency entry is “inactive”. `CCCCCCC(C)(C)C(=O)O`: the Potency entry was “inactive”. For `COc1cc(N)c(Cl)cc1C(=O)NC1CCN(CCCOc2ccc(F)cc2)CC1OC` (stereo not given) the value was “inactive”; for `O=C(Cn1ccnc1[N+](=O)[O-])NCCO`, “inactive”.

On to `Cc1cc(C)cc(N)c1`, for which the Potency result was “inactive”. The same measure for `C=C/C(C)=C/C/C=C(\C)CCC=C(C)C`: “inactive”. `C=C1CCC2CC1C2(C)C` (stereo not given): the Potency entry was “inactive”. For `Cc1ccc2c(Br)cc(Br)c(O)c2n1` the value was “inactive”; for `Nc1nc2ccc([N+](=O)[O-])cc2s1`, “inactive”.

Take `C1C[C@@H]2[C@H]3CC[C@H](C3)[C@@H]2C1`: the Potency result is “inactive”. For `O[C@@H]1CO[C@H]2[C@@H]1OC[C@@H]2O` the value was “inactive”; for `C=CCc1ccccc1OCC(O)CNC(C)C` (stereo not given), “inactive”; for `C=C(C)C(=O)OCCCCCCCCCCCCC`, “inactive”. As to `CC(=O)N/N=C/c1ccc([N+](=O)[O-])o1`, the Potency entry was “inactive”. Turning to `CCC=CC#N`, the Potency result is “inactive”. Turning to `O=C1c2ccccc2C(=O)N1CCc1noc(-c2ccc(CN3CCCCCC3)s2)n1`, the Potency result was “inactive”.

Consider `CCC1CO1` (stereo not given), for which the Potency result was “inactive”.
